We go through seven molecules from PubChem BioAssay (NCATS).

For test [1], the target named is Lysosomal acid glucosylceramidase (Homo sapiens) (UniProt P04062). As to the kind of experiment: Glucocerebrosidase-p2 (AID 348; in the data active = potency below about 10 µM; also: potency is read from the fitted curve at half-maximal effect). The following applies: purified GBA, blue fluorogenic substrate, 40 min. The method in brief: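 Compounds titrated from 0.6 nM upwards against 0.2 nM enzyme in pH 5.9 citric acid/KH2PO4, taurocholate, tween-20; blue fluorogenic substrate 80 uM, 40 min room temperature, stopped and read Ex 365/Em 440 for AC50.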

Test [2] can be described thus: AP1 Signaling Pathway (AID 357; active = well fitted curve in either direction with a large enough effect, not every such curve was filed as active;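 also: ME-180 reporter cells stimulated with EGF at its EC50 level; % is scaled to controls: 0 for no effect and ±100 for the full control effect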). Conditions: ME-180 AP-1-bla reporter, EGF-induced, beta-lactamase ratio, 5 h; at 7.69 µM (top of the series) unless noted. Put shortly: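 In this screen, ME-180 cells in Opti-MEM with 0.5% dialyzed FBS received EC50 EGF and compound titrations for 5 h. AP-1 reporter beta-lactamase was detected via CCF4 ratio, giving AC50 for positive and negative modulators.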

The target in test [3] is Cytochrome P450 1A2 (Homo sapiens) (UniProt P05177). Put plainly: p450-cyp1a2 (AID 410; calls by dose curve; also: potency is read from the fitted curve at half-maximal effect). The following applies: recombinant CYP1A2, luciferin-ME demethylation, luminescence; series mostly up to 57 µM. The method in brief: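 20nM CYP1A2 with 100uM Luciferin-ME (at Km) in 100mM KPO4; compound preincubated 10 min, NADPH regeneration added, 60 min at room temperature. Luciferin quantified by luminescence after detection reagent; normalized to 57 uM furafylline.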

Test [4] can be described thus: NFAT Signaling Pathway (AID 444; active = well fitted curve in either direction with a large enough effect, not every such curve was filed as active;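 also: carbachol stimulus at about its EC50 of 1 µM final; % is scaled to controls: 0 for no effect and ±100 for the full control effect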). Conditions: Jurkat NFAT-bla M1, carbachol, beta-lactamase ratio, 5 h; at 7.69 µM (top of the series) unless noted. The method in brief: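 Read-out: CCF4 FRET ratio (460 nm/530 nm) after 1 h RT dye loading, used for %activity and AC50 from titration series. Cells: Jurkat NFAT-β-lactamase/M1 line, treated with compound plus 1 uM carbachol for 5 h, 37 °C.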

The target of test [5] is Glucocorticoid receptor (Homo sapiens) (UniProt P04150). As to the kind of experiment: GR-GFP Redistribution (AID 450;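 active = compounds whose dose series gives a full or clear partial fitted curve of increased nuclear translocation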; also: potency is read from the fitted curve at half-maximal effect). The following applies: U2OS GR-GFP nuclear translocation, laser cytometry, 2 h.
Test [6] shares this target. As to the kind of experiment: GR-EFC Redistribution (AID 451; calls by dose curve; also: potency is read from the fitted curve at half-maximal effect). Conditions: CHO-K1 GR-EFC translocation, beta-gal luminescence, 2 h. Put shortly:
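Translocation of GR-ED fusion to nuclear EA restores b-gal, read by luminescence after 1 h room-temperature detection. Engineered CHO-K1 biosensor cells, 1,000/well, exposed 2 h at 37 C to titrations up to 46 uM final.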

For test [7], the target named is Mitogen-activated protein kinase 10 (Mus musculus) (UniProt Q61831). As to the kind of experiment: JNK3 AlphaScreen Assay (AID 530; active = well fitted curve in either direction with a large enough effect, not every such curve was filed as active;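 also: kinase came from lysate of stimulated human HepG2 cells; signal reports phosphorylation of biotinylated GST-cJun 1-79 at Ser73 with 10 µM ATP; % is scaled to controls: 0 for no effect and ±100 for the full control effect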). The following applies: JNK3 lysate, c-Jun phosphorylation; series mostly up to 57.1 µM. Put shortly:
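Compound titrations were preincubated 15 minutes at room temperature with substrate, antibody and pre-activated JNK3-containing HepG2 lysate. Reactions were started with 10 uM ATP and stopped with EDTA-containing bead buffer for AlphaScreen detection.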
For orientation: Bead proximity is the source of the signal in Alpha formats.

Test [8] deals with 3',5'-cyclic-AMP phosphodiesterase 4B (Homo sapiens) (UniProt Q07343). As to the kind of experiment: qHTS Assay for Inhibitors of PDE-IV (AID 607; active = well fitted activation curve with a large enough effect in the main read-out, with a control signal flat, not every such curve was filed as active; also: % of control where 0% means no effect). The following applies: HEK293 ACTOne CNG channel cells, membrane potential fluorescence; series mostly up to 22.9 µM. The method in brief:
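Live HEK293 cells with a modified cyclic nucleotide-gated (CNG) channel report intracellular cAMP via membrane-potential dye fluorescence (ex 535/em 590 nm). Endogenous PDE-IV was targeted. Compounds were tested at up to 22.9 uM final; RO 20-1724 100 uM served as control.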
In general terms: qHTS replaces the single test concentration by a dilution series.

Test [9] addresses Cytochrome P450 3A4 (Homo sapiens) (UniProt P08684). Put plainly: qHTS Assay for Activators of Cytochrome P450 3A4 (AID 885). Also: nearly all actives have a fitted effect of over 65% in size. The following applies: recombinant CYP3A4, Luciferin-PPXE luminescence, 60 min; series mostly up to 57.1 µM. The method in brief: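 Quantitative HTS format: compounds preincubated with 20nM human CYP3A4 and Luciferin-PPXE substrate at KM, reaction started by NADPH regeneration, stopped after 60 min, luciferase luminescence read 20 min later.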

Test [10] in a line: qHTS Assay for Identification of Small Molecule Agonists for Hypoxia Response Element Signaling Pathway (AID 914; active = well fitted activation curve with a large enough effect in the signal ratio, with a control signal flat, not every such curve was filed as active; the % refers to the signal ratio; also: potency is read from the fitted curve at half-maximal effect). Conditions: ME-180 HRE-bla reporter, beta-lactamase ratio, CoCl2, 17 h; activation: active compounds read high. Put shortly: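 HRE-bla ME-180 cells with beta-lactamase reporter under hypoxia response element, compounds with EC50 CoCl2 for 17 hours at 37 C. CCF4 substrate, 460nm/530nm emission ratio gave %Activity; AC50 from titration series.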

For test [11], the target named is Dual specificity protein kinase CLK4 (Homo sapiens) (UniProt Q9HAZ1). As to the kind of experiment: qHTS Assay for Inhibitors of CDC-like Kinase 4 (Kinase-Glo Assay) (AID 1770). Also: nearly all actives have a fitted effect of over 65% in size. Also: potency is read from the fitted curve at half-maximal effect. Conditions: recombinant Clk4, Kinase-Glo ATP depletion luminescence; series mostly up to 66.7 µM. The method in brief:
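25 nM Clk4 with 100 uM RS repeat peptide and 1 uM ATP (final) in Tris pH7.5, 10 mM MgCl2, 4.5 h at room temperature. Remaining ATP measured by Kinase-Glo luciferase luminescence.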

Test [12] has the same target. Put plainly: qHTS Assay for Inhibitors of CDC-like Kinase 4 (ADP-Glo Assay) (AID 1771). Also: nearly all actives have a fitted effect of over 70% in size. Also: potency is read from the fitted curve at half-maximal effect. Conditions: recombinant CLK4, ADP-Glo luminescence; series mostly up to 80 µM. The method in brief:
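25 nM Clk4 with 100 uM RS repeat peptide and 1 uM ATP (final) in buffer with 2 mM MgCl2, 0.5 mM EGTA, 2.5 mM DTT, 0.01% Triton X-100; 1 h at room temperature; ADP-Glo luminescence for ADP formed.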

The target is the same in test [13]. Put plainly: qHTS Assay for Inhibitors of CDC-like Kinase 4 (ADP-FP Assay) (AID 1795). Also: nearly all actives have a fitted effect of over 60% in size. Also: potency is read from the fitted curve at half-maximal effect. Conditions: Transcreener ADP fluorescence polarization; series mostly up to 50 µM. Put shortly:
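Recombinant Clk4 (6.25 nM) phosphorylated 100 uM RS repeat peptide with 1 uM ATP in 25 mM Tris pH 7.5, 10 mM MgCl2, 0.5 mM EGTA, 2.5 mM DTT, 0.01% Triton X-100 for 1 h. ADP was detected by Transcreener ADP2 competitive fluorescence polarization after 30 min at room temperature.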

Test [14] addresses Ubiquitin carboxyl-terminal hydrolase 1 (Homo sapiens) (UniProt O94782). As to the kind of experiment: Inhibitors of USP1/UAF1: Pilot qHTS (AID 504865). Also: nearly all actives have a fitted effect of over 35% in size. Also: potency is read from the fitted curve at half-maximal effect. Conditions: purified USP1/UAF1, Ub-rhodamine cleavage fluorescence; series mostly up to 54.9 µM. The method in brief:
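USP1/UAF1 complex at 1 nM preincubated 15 min at room temperature with compound, then Ub-Rho substrate added at 150 nM final. Fluorescence (480/540 nm) read kinetically in 50 mM HEPES pH 7.8, 0.5 mM EDTA, 1 mM TCEP, 0.1 mg/ml BSA, 0.01% Tween-20.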

Test [15] is described as follows: Primary qHTS for small molecule stabilizers of the endoplasmic reticulum resident proteome: Secreted ER Calcium Modulated Protein (SERCaMP) assay (AID 1508630). Also: % is scaled to controls: 0 for no effect and ±100 for the full control effect. Conditions: SH-SY5Y GLuc-SERCaMP (Gaussia luciferase released on ER calcium loss) secretion, thapsigargin, luminescence; series mostly up to 38.4 µM. Put shortly:
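GLuc-SERCaMP-expressing SH-SY5Y cells, pretreated 16 h with compound, are challenged with thapsigargin to empty ER calcium stores; after 4 h, coelenterazine is added directly to the medium and luminescence is imaged.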

Test [16] addresses Cytochrome P450 3A4 (Homo sapiens) (UniProt P08684). As to the kind of experiment: qHTS Assay for Inhibitors and Substrates of Cytochrome P450 3A4 (AID 884). Also: potency is read from the fitted curve at half-maximal effect; nearly all actives have a fitted effect of over 50% in size. The following applies: recombinant CYP3A4, Luciferin-PPXE luminescence; series mostly up to 57.1 µM. The method in brief: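 20 nM human CYP3A4 with 25 uM Luciferin-PPXE (at KM) in 200 mM KPO4, preincubated 10 min with compound; NADPH regeneration started a 60 min RT reaction. Luciferin detected by luminescence, normalized to 57 uM ketoconazole as full inhibition.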

Test [17] can be described thus: Stat Signaling Pathway (AID 446; active = well fitted curve in either direction with a large enough effect, not every such curve was filed as active). The following applies: ME-180 (cervical carcinoma) SIE beta-lactamase reporter, IL-6 stimulated, 5 h; at 7.69 µM (top of the series) unless noted. The method in brief: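 IL-6/STAT signaling read in ME-180 cells via an SIE beta-lactamase reporter. Stimulus was 40 pM IL-6 (its AC50) for 5 hrs, so both activation and inhibition register.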
The target in test [18] is Cytochrome P450 2C19 (Homo sapiens) (UniProt P33261). Put plainly: qHTS Assay for Inhibitors and Substrates of Cytochrome P450 2C19 (AID 899). Also: potency is read from the fitted curve at half-maximal effect; nearly all actives have a fitted effect of over 60% in size. The following applies: recombinant CYP2C19, luciferin-H EGE luminescence; series mostly up to 57.1 µM. Put shortly:
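Reactions contain 5nM enzyme, 10uM Luciferin-H EGE (KM) and 50mM KPO4; compound preincubates 10 min at 37C, NADPH regeneration starts turnover for 60 min. Luminescence after detection reagent gives activity.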

Values without a mark were called inactive. Records with an inconclusive call do not appear. Calls of active or inactive are those of the source. Unless noted, calls follow the shape of the dose curve; as a rule, active = well fitted curve in the direction sought with a large enough effect; inconclusive = small, poorly fitted or top-dose-only effect, or another doubt; inactive = no such curve, though single readings can be large; an effect the other way counts as inactive or inconclusive.

Ubiquitin carboxyl-terminal hydrolase 1 (Homo sapiens), sequence (O94782 whole entry, looked up): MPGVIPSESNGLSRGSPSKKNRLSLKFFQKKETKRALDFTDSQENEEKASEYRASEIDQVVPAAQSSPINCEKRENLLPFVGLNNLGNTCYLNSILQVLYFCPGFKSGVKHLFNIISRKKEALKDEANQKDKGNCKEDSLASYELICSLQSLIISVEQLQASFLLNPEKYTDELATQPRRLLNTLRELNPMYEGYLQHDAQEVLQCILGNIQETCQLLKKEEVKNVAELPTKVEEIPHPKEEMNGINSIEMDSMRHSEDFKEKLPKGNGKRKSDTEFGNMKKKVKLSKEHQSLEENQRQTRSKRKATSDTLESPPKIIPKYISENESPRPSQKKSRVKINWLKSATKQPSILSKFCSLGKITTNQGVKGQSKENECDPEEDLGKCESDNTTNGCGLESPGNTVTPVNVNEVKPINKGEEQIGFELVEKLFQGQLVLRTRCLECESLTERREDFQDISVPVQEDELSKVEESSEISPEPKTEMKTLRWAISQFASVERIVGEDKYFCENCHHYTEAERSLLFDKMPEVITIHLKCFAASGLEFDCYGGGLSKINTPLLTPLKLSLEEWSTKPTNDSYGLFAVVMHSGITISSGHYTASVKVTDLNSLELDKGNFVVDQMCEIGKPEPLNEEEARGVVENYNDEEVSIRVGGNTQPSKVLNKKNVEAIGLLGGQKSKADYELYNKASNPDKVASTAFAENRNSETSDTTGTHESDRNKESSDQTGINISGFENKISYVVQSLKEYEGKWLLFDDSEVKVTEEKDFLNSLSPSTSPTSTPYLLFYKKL
Cytochrome P450 1A2 (Homo sapiens), sequence (P05177 whole entry, looked up): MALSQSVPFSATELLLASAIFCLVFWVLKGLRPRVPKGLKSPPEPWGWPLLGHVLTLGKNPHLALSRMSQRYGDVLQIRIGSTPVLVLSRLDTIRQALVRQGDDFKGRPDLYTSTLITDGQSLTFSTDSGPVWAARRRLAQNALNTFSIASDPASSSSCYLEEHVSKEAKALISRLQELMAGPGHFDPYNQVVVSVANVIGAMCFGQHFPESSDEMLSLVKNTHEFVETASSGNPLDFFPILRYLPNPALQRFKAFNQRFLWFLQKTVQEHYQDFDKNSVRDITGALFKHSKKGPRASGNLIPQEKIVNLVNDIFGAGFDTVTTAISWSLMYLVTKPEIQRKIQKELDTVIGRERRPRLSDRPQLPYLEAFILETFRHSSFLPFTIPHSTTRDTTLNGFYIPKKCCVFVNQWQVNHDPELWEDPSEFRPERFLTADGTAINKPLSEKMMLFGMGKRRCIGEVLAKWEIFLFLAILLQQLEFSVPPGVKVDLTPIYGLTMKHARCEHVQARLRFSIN
Glucocorticoid receptor (Homo sapiens), sequence (P04150 whole entry, looked up): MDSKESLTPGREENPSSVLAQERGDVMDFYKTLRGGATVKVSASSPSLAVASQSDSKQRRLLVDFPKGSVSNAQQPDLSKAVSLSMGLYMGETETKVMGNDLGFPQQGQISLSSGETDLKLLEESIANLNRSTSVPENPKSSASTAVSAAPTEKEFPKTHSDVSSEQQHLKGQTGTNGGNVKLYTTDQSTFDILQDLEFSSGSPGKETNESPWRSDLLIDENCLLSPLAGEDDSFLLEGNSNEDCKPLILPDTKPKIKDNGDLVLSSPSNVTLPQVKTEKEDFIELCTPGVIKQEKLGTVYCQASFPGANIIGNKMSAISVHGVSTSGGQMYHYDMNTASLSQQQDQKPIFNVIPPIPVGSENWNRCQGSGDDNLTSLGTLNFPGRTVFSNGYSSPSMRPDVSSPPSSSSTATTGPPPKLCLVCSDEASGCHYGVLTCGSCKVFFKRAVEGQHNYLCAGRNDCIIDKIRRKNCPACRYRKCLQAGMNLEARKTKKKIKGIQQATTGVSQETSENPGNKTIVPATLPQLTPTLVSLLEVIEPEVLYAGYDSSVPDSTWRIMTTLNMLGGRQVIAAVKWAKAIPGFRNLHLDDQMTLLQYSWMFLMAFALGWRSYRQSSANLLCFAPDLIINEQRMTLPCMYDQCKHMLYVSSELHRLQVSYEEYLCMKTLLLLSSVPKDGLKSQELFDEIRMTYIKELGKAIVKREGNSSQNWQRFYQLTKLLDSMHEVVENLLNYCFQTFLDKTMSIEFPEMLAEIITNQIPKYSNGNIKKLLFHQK
Dual specificity protein kinase CLK4 (Homo sapiens), sequence (Q9HAZ1 whole entry, looked up): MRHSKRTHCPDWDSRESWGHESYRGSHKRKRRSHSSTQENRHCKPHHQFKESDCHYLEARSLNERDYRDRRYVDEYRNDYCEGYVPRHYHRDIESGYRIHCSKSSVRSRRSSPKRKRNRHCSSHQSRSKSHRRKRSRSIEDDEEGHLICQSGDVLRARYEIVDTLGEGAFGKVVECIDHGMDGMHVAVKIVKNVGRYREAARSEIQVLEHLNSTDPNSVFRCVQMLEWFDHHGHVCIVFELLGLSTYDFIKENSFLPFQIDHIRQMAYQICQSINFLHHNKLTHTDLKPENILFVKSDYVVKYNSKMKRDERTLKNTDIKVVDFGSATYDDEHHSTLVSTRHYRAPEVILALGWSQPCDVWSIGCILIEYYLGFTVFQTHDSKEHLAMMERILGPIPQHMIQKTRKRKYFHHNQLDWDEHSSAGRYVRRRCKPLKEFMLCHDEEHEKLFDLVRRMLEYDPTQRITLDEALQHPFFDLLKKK
Cytochrome P450 3A4 (Homo sapiens), sequence (P08684 whole entry, looked up): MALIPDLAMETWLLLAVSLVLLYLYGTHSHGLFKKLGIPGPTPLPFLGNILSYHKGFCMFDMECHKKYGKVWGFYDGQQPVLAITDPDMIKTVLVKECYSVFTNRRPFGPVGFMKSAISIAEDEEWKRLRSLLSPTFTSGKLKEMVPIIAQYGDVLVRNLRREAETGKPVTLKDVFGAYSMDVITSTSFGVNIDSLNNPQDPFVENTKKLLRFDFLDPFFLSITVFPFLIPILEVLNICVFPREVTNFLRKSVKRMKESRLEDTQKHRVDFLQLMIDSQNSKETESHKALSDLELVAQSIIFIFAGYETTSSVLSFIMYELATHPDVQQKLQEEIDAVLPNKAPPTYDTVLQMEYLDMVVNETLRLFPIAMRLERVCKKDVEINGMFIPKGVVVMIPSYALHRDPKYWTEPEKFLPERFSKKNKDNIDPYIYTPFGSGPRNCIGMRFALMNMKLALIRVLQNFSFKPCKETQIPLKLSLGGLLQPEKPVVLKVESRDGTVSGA
3',5'-cyclic-AMP phosphodiesterase 4B (Homo sapiens), sequence (Q07343 whole entry, looked up): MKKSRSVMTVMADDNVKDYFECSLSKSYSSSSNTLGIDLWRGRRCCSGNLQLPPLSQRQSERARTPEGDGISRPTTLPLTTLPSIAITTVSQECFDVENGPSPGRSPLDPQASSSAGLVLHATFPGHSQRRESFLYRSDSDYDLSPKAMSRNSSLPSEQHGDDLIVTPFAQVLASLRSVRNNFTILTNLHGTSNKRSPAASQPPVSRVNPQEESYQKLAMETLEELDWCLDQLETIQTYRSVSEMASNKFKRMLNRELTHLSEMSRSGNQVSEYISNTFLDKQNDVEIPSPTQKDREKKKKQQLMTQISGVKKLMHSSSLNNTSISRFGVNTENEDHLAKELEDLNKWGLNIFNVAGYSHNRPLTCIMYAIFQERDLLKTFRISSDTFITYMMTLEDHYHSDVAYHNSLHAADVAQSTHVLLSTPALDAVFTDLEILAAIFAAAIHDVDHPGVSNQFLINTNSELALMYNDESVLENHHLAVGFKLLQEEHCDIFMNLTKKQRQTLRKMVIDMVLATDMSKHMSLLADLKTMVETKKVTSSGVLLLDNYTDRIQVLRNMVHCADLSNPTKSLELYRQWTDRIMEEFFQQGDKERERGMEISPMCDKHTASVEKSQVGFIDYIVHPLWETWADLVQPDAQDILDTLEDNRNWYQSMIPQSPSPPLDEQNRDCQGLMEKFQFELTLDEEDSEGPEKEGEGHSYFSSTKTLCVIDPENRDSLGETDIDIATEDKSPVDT
Lysosomal acid glucosylceramidase (Homo sapiens), sequence (P04062 whole entry, looked up): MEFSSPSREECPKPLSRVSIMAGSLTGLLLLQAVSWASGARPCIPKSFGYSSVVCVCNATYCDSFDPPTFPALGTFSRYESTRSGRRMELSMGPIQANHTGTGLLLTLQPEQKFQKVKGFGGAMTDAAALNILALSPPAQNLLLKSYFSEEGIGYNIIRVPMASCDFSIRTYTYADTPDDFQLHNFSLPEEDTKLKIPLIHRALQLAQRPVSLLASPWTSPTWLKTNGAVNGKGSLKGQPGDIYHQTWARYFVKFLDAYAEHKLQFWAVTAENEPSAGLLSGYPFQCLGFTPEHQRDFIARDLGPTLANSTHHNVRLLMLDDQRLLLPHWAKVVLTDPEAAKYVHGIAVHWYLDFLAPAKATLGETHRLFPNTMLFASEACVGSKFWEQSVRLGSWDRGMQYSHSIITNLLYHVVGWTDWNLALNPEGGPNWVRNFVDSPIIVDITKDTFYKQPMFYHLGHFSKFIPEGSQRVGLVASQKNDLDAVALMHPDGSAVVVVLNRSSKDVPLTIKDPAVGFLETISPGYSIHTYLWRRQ
Cytochrome P450 2C19 (Homo sapiens), sequence (P33261 whole entry, looked up): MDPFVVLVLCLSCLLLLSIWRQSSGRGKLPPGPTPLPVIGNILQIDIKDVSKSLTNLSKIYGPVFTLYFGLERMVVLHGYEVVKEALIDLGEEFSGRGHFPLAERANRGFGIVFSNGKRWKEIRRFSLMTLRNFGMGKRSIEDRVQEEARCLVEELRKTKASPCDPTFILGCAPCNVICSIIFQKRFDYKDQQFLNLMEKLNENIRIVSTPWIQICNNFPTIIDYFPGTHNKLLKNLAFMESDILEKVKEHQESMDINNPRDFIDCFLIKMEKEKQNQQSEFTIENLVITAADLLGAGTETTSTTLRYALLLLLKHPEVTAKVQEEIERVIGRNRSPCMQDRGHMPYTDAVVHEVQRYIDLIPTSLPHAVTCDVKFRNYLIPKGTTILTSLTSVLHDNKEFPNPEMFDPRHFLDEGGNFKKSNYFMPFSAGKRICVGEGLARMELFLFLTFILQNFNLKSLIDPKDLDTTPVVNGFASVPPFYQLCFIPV

Consider `CCNc1ncc2nc(-c3cc(F)cc(F)c3)c(=O)n(CCc3ccccc3)c2n1`, for which the Potency is more than 11.4 µM in test [1]; 25.1 µM (active) in test [3]; more than 9.22 µM in [5]; more than 46 µM in test [6]; 1 µM (active) in [10]; 20 µM (active) in test [14]. Moreover, the activity change, negative = inhibition is 109% [activator] (active) in test [2] and 137% [activator] (active) in test [4]. For the same molecule, the Potency entry in test [7], in test [8], in test [9], in test [11], in test [12] and in [13] was “inactive” each time. Further, the result in test [15] was inactive.

With `N#Cc1ccccc1-c1ccc2ncnc(NC3CC3)c2c1`, the Potency in [1] was more than 11.4 µM; in test [3] it was 0.1 µM (active); in [5] it was more than 46 µM; in test [6] it was more than 46 µM; in test [16], 2 µM (active); in test [11], 6.31 µM (active). The Potency in test [12] is 5.62 µM (active); in test [13], 7.08 µM (active). Further, the activity change, negative = inhibition in test [2] was -12.1%; in test [4] it was 21.2%. The Potency entry in test [7], in test [9] and in test [14] was “inactive” in each case. Moreover, the outcome in test [15] was inactive.

For the molecule `CCNc1ncc2nc(-c3cccs3)c(=O)n(Cc3cccc(OC)c3)c2n1`, the Potency in test [1] was more than 11.4 µM; in test [3] it was 0.126 µM (active); in test [5] it was more than 9.22 µM; in test [6] it was more than 46 µM. Also, in test [2], the activity change, negative = inhibition was 19.3%. Besides, the Potency result in [7], in [8], in test [9], in [11], in test [12] and in test [13] was “inactive” in each case. Also, the Potency result in test [14] was “inactive”. Also, the outcome in [15] was inactive.

Regarding `CN(Cc1ccco1)c1ccnc(-c2cccc(C#N)c2)n1`, the Potency was more than 11.4 µM in test [1]; 0.398 µM (active) in test [3]; more than 46 µM in test [5]; more than 46 µM in [6]; 14.1 µM (active) in [11]; 15.8 µM (active) in [12]. Besides, in test [13], the Potency was 14.1 µM (active). Moreover, the activity change, negative = inhibition in test [2] is -18.2%. In addition, in test [17], the activity, negative = inhibition was 2.59%. Besides, the Potency result in test [7], in test [8], in test [9] and in test [14] was “inactive” in each case. Also, the result in [15] was inactive.

Regarding `COc1ccccc1CNc1ccnc(-c2ccccc2CN(C)C)n1`, the Potency in [1] was more than 11.4 µM; in [5], more than 46 µM; in test [6], more than 46 µM. Besides, the figures for the activity change, negative = inhibition in test [2] and in test [4] were -7.71% and -25.2%, respectively. Moreover, the activity, negative = inhibition in test [17] was 3.25%. For the same molecule, the Potency result in test [7], in test [11], in [12], in test [13] and in [14] was “inactive” each time. Besides, the result in test [15] was inactive.

With `COc1cccc(Cn2c(=O)c(CCc3ccccc3)nc3cnc(N4CCOCC4)nc32)c1`, the Potency in [1] is more than 11.4 µM; in [5] it was more than 9.22 µM; in [6] it was more than 46 µM. In addition, the activity change, negative = inhibition in test [2] was 0.275%; in [4] it was -19.1%. The activity, negative = inhibition in [17] is -8.53%. Moreover, the Potency result in [7], in test [11], in [12], in test [13] and in test [14] was “inactive” throughout. For the same molecule, the outcome in test [15] was inactive.

As for `COc1ccc(CNc2nc(-c3c(C)noc3C)nc3ccccc23)c(OC)c1`, the Potency is more than 2.29 µM in [1]; 0.794 µM (active) in [3]; more than 46 µM in test [5]; more than 46 µM in test [6]; 2.51 µM (active) in test [16]; 3.16 µM (active) in test [18]. The activity change, negative = inhibition in test [2] was 5.92%. Moreover, the Potency result in test [7], in test [9], in [11], in [12] and in test [13] was “inactive” each time. In addition, in [15], the result was inactive.
